We go through five compounds from PubChem BioAssay.

A short description of test [1]: binders of probe aFSTL3 on microarray, primary screen, stem cell growth factor project, biochemical, small-molecule microarray, fluorescence 635/667 (AID 1064).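 Note: measures binding of the biotinylated anti-FSTL3 antibody to printed compounds.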 As to conditions: higher = more signal.
Test [2] in a line: binders from COS7 lysate, DM2A8 probe, primary screen, torsin A project, cell lysate, small-molecule microarray, fluorescence 635/667 (AID 1065). As to conditions: higher = more signal, COS7 lysate expressing mutant human TOR1A.
Test [3] can be described thus: binders of probe aFGF2 on microarray, primary screen, stem cell growth factor project, biochemical, small-molecule microarray, fluorescence 635/667 (AID 1067).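 Note: measures binding of biotinylated aFGF2 protein to printed compounds on slides; z-score merges feature fluorescence and signal-to-noise across triplicate slides.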 As to conditions: higher = more signal.
Test [4] in a line: binders of probe aFGF10 on microarray, primary screen, stem cell growth factor project, biochemical, small-molecule microarray, fluorescence 635/667 (AID 1071).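 Note: score merges 667 nm spot intensity and signal to noise from triplicate slides.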 To be noted: higher = more signal.
For test [5], the target named is Neurogenic locus notch homolog protein 2 (Homo sapiens) (UniProt Q04721). Briefly: Notch2 binders on small-molecule microarrays, primary screen, biochemical, small-molecule microarray, 635 nm fluorescence, stem cell growth factors (AID 1073). To be noted: Notch2 binding, higher = more signal.
Test [6] has as its target Pro-neuregulin-1, membrane-bound isoform (Homo sapiens) (UniProt Q02297). Briefly: NRG1 binders on small-molecule microarrays, primary screen, psychiatric disease protein project, biochemical, small-molecule microarray, fluorescence 635/667 (AID 1075).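 Note: score combines 667 nm spot fluorescence with signal to noise.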 As to conditions: NRG1 binding, 635 nm fluorescence, higher = more signal.
The test system of test [7] is Neuregulin-1 EGF-like domain. Briefly: binders of neuregulin-1 EGF-like domain, primary screen, biochemical, small-molecule microarray, 635 nm fluorescence (AID 1081).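 Note: binding of the protein to compounds printed on small-molecule microarray slides.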 As to conditions: small-molecule microarray binding, higher = more signal.
Test [8] is described as follows: FRG1 promoter luciferase signal modulators, primary screen, FRG1 inhibition for FSHD, cell-based, C2C12 myotubes, firefly/Renilla luciferase, luminescence (AID 1084). As to conditions: higher = more signal, called active from +8 up or from −8 down.
Test [9] is described as follows: binders of probe aFST on microarray, primary screen, stem cell growth factor project, biochemical, small-molecule microarray, fluorescence 635/667 (AID 1086).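 Note: score merges 667 nm fluorescence with signal-to-noise of each printed compound spot.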 As to conditions: higher = more signal.
A short description of test [10]: binders of probe aHhip on microarray, primary screen, stem cell growth factor project, biochemical, small-molecule microarray, fluorescence 635/667 (AID 1087).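 Note: score merges spot fluorescence at 667nm with spot signal to noise ratio.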 To be noted: higher = more signal.
Test [11] has as its system PRMT1 (protein arginine N-methyltransferase 1). Briefly: PRMT1 binders on small-molecule microarrays, primary screen, biochemical, small-molecule microarray, 635 nm fluorescence (AID 1088).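 Note: binding of Prmt1 protein to compounds spotted on small-molecule microarray slides.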 As to conditions: small-molecule microarray binding, higher = more signal.
Test [12] can be described thus: yeast growth modulation, basal conditions, primary screen, YJM789 clinical isolate, OD600, 24 h (AID 1089).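 Note: growth of clinical yeast isolate S. cerevisiae YJM 789 seeded 1000 cells per well; test concentration not given here.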 As to conditions: S. cerevisiae YJM789 growth, higher = more signal, called active from +8 up or from −8 down.
Test [13] can be described thus: fission yeast growth modulation, primary screen, strain 972, OD600, 24 h, no modulator (AID 1090).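 Note: basal condition with compound alone and no growth modifier present; test concentration not given here.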 To be noted: S. pombe 972 growth, higher = more signal, called active from +8 up or from −8 down.
Test [14] in a line: S. cerevisiae growth modulation with rapamycin, primary screen, strain BY4716, OD600, 96 h (AID 1091). Note: test concentration not given here. To be noted: higher = more signal, called active from +8 up or from −8 down.
The target in test [15] is Torsin-1A-interacting protein 2 (Homo sapiens) (UniProt Q8NFQ8). Briefly: LULL1 binders on small-molecule microarray, primary screen, cell lysate, human LULL1 lysate, 635/667 nm fluorescence (AID 1092).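 Note: probe is lysate of COS7 cells overexpressing human LULL1; score merges per-feature 667 nm fluorescence with signal-to-noise.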 To be noted: hLULL1 lysate binding, 635 nm fluorescence, higher = more signal.
The nature of test [16]: E. coli growth modulation, two-sided OD650, primary screen, E. coli filamentation project, strain DRC41, 24 h (AID 1093).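 Note: MC1000 strain lacking acrAB efflux and sulA so SOS filamentation is blocked; test concentration not given here.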 As to conditions: OD650, 24 h, higher = more signal, called active from +8 up or from −8 down.
A short description of test [17]: small-molecule microarray binders of probe aLefty2, primary screen, biochemical, biotinylated probe, 635/667 nm fluorescence (AID 1094).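 Note: score merges spot fluorescence near 667 nm with spot signal-to-noise ratio.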 As to conditions: higher = more signal.
For test [18], the system named is Noggin (protein binding on small-molecule microarray). The test can be described thus: Noggin binders on small-molecule microarray, primary screen, biochemical, 635/667 nm fluorescence (AID 1095).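 Note: score merges 667 nm feature fluorescence with signal to noise over triplicate slides.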 As to conditions: 635 nm fluorescence, higher = more signal.
In test [19] the target is Neurogenic locus notch homolog protein 3 (Homo sapiens) (UniProt Q9UM47). Briefly: NOTCH3 binders on small-molecule microarray, primary screen, biochemical, 635/667 nm fluorescence (AID 1096). As to conditions: NOTCH3 binding, 635 nm fluorescence, higher = more signal.
Test [20] is described as follows: small-molecule microarray binders of probe aEGFR, primary screen, biochemical, biotinylated probe, 635/667 nm fluorescence (AID 1097).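 Note: probe is a biotinylated anti-EGFR antibody binding compounds printed on slides; score combines fluorescence near 667 nm and signal to noise of each spot.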 To be noted: higher = more signal.

Active and inactive are the calls of the source.

Sequence of Pro-neuregulin-1, membrane-bound isoform (Homo sapiens) (Q02297 whole entry, looked up, the tested form may be a part, canonical isoform): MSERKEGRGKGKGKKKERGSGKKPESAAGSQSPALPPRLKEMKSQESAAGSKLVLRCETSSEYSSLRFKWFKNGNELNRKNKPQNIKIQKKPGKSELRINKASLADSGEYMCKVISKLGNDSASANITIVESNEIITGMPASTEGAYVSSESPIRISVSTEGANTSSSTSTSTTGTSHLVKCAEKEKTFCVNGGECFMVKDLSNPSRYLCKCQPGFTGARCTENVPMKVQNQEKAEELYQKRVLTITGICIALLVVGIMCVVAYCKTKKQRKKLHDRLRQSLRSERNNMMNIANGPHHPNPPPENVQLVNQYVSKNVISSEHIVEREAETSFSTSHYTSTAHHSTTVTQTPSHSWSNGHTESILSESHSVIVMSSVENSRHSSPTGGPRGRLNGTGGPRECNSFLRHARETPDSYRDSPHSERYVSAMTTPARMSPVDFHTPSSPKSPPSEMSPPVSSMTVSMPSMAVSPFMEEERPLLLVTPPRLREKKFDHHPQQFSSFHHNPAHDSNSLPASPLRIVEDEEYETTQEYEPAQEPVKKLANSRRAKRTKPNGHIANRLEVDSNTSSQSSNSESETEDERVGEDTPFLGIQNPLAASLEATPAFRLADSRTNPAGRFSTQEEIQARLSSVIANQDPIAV
Sequence of Torsin-1A-interacting protein 2 (Homo sapiens) (Q8NFQ8 whole entry, looked up): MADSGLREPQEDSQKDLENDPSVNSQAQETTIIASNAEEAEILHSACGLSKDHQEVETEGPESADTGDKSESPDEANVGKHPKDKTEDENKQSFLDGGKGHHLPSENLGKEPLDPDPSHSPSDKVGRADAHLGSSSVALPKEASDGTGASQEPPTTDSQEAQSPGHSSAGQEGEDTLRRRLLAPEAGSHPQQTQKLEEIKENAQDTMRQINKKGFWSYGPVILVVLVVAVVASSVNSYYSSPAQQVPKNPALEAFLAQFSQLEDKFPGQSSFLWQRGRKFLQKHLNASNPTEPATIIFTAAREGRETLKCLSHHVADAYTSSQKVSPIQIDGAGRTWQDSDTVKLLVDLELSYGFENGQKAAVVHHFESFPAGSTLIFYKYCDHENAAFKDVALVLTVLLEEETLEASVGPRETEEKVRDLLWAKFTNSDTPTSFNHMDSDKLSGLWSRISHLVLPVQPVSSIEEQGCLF
Sequence of Neurogenic locus notch homolog protein 3 (Homo sapiens) (Q9UM47 whole entry, looked up): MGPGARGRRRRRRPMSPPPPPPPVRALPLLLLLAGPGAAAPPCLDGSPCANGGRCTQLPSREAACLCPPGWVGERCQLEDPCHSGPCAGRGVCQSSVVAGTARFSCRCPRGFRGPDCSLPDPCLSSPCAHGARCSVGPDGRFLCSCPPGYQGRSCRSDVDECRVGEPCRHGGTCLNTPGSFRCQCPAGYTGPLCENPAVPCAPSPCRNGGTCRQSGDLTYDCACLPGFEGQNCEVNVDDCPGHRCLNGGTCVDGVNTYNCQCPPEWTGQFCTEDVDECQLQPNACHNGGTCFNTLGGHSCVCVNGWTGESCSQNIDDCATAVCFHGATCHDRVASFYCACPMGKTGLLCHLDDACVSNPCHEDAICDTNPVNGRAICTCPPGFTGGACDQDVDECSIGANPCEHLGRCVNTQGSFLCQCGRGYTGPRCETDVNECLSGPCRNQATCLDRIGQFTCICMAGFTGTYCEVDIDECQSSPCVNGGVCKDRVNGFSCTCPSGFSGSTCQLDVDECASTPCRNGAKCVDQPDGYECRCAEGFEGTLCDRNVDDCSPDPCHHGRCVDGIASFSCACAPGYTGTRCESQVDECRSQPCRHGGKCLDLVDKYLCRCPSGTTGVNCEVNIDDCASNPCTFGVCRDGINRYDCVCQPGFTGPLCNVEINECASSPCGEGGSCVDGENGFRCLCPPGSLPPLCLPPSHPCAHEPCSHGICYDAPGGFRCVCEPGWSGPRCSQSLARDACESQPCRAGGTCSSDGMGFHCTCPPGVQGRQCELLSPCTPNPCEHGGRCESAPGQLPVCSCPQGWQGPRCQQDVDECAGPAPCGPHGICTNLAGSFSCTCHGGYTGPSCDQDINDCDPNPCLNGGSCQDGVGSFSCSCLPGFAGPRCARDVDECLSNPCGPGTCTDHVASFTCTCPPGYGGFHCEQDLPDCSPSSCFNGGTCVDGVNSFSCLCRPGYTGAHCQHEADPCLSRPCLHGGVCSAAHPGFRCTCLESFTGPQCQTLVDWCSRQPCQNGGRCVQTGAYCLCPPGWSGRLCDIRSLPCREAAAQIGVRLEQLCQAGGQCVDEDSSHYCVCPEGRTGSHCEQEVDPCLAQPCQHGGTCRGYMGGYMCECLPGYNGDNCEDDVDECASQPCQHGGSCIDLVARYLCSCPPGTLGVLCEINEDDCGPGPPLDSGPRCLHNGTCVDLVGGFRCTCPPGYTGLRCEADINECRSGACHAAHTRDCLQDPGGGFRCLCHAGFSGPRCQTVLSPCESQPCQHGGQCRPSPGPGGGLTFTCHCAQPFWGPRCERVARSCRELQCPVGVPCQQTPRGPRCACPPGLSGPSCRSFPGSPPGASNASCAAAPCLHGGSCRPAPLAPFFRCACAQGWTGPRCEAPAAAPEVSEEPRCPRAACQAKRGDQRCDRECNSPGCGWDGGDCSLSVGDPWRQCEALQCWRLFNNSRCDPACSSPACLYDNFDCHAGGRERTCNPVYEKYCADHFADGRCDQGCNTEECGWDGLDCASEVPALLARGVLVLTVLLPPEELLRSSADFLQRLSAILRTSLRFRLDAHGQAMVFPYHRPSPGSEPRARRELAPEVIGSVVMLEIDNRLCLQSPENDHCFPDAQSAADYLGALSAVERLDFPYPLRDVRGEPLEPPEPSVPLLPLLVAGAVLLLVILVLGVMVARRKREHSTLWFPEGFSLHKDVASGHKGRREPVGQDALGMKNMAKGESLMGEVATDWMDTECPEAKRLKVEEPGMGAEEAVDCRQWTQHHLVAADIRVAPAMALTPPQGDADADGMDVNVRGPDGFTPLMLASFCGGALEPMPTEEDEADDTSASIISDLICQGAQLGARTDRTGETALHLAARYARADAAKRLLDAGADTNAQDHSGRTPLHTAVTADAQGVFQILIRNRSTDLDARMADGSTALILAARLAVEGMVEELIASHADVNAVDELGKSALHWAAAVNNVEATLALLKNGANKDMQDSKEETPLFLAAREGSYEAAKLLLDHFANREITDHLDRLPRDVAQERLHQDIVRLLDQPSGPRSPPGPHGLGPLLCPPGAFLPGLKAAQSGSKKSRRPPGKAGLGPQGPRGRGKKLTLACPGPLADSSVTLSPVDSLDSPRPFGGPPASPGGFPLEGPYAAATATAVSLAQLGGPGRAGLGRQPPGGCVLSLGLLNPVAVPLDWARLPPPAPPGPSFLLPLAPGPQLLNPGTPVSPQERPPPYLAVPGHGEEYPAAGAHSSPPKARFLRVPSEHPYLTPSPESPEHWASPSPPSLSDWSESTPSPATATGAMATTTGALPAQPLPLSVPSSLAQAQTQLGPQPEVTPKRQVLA

For `CCN(CC)c1ccc(N2CC=CC34O[C@@H]5/C=C\CCCOC(=O)C5[C@H]3C(=O)N(CCCCCCO)[C@@H]4C2=O)cc1` (stereo not given in full), the composite z-score in [1] is 0.272; in test [2], -0.305; in [3], -0.119; in test [4], -0.964; in test [5], -0.946; in [6], 1.63. For the same compound, the composite z-score was 0.709 in [7]; -0.958 in test [9]; -0.271 in [10]; 0.529 in [11]; 3.35 in test [15]; -0.162 in test [17]. Moreover, the composite z-score in test [18] was -0.885; in test [19], -0.122; in [20] it was -0.197. The z-score in [8] was -0.489 (inactive); in test [12] it was -2.29 (inactive); in [13], -0.737 (inactive); in test [14], -0.64 (inactive); in test [16], 1.27 (inactive).
For `[N-]=[N+]=NCc1ccccc1[C@H]1OC(c2ccc(OCCCO)cc2)=N[C@@]1(Cc1ccccc1N=[N+]=[N-])C(=O)N1CCCCC1`, the composite z-score was 0.398 in test [1]; 0.221 in test [2]; 0.141 in test [3]; 0.263 in [4]; 1.32 in test [5]; 1.32 in [6]. Also, the composite z-score in test [7] was 1.04; in test [9], 1.41; in test [10], -0.199; in test [11], 1.53; in [15] it was 3.44; in [17], 0.352. For the same compound, the composite z-score was found to be 0.667 in test [18], 1.12 in [19] and 0.23 in test [20]. Also, the z-score in test [8] was -1.6 (inactive); in [12], 0.401 (inactive); in test [13], 0.763 (inactive); in [14], 2.23 (inactive); in [16], 0.203 (inactive).
In the case of `CN(C)CCCN1C(=O)[C@@]2(Cc3ccccc31)c1ccccc1C(=O)N(Cc1ccccc1)[C@H]2c1ccc(CO)cc1`, the composite z-score in test [1] was -0.0277; in [2] it was 0.115; in test [3] it was -0.0861; in [4], -0.492; in test [5] it was -0.639; in test [6], 0.466. The composite z-score in [7] was -0.226; in [9], 1.02; in test [10], -0.0994; in test [11] it was 1.12; in test [15] it was -0.42; in test [17], -0.171. The composite z-score in test [18] was 0.542; in [19], 0.204; in test [20], -0.184. Further, the z-score in [8] was 0.878 (inactive); in [12] it was -0.0782 (inactive); in test [13], -1.35 (inactive); in [14], -1.85 (inactive); in [16], -1.42 (inactive).
For the compound `O=C1C2C=CC(C(O)c3ccc(Br)cc3)N(Nc3ccccc3)C2C(=O)N1c1ccccc1` (stereo not given), the composite z-score in test [1] came out at 0.385; in test [2], 0.227; in test [3] it was 0.191; in [4] it was 0.82; in test [5], 1.41; in [6] it was 1.86. Moreover, the composite z-score in test [7] is 1.09; in test [9], -0.194; in [10], -0.0645; in test [11], 0.826; in [15], 2.12; in test [17], 0.228. Also, the results for the composite z-score in test [18], in test [19] and in test [20] were -0.325, 1.12 and -0.0123, respectively. The z-score in test [8] was -2.33 (inactive); in [12], 0.379 (inactive); in test [13], 0.443 (inactive); in [14], 0.84 (inactive); in [16], -1.59 (inactive).
For `C=CCOC(=O)[C@@H]1[C@H]2C(=O)O[C@H](c3ccccc3)[C@H](c3ccccc3)N2[C@H](c2ccc(OCCOC(=O)[C@@H]3C[C@@H]4C(=O)N[C@@H](CCCCNC(C)=O)C(=O)N4[C@@H]3c3ccc(O)cc3)cc2)[C@@]12C(=O)Nc1ccc(I)cc12`, the composite z-score in test [1] is -0.101; in test [2], 0.0133; in test [3], -0.0502; in test [4], 0.722; in [5], 0.971; in [6], 0.767. Further, the composite z-score in [7] was 1.16; in [9] it was 0.4; in test [10] it was -0.0346; in [11] it was 1.54; in test [15], 2.15; in test [17], -0.0248. The composite z-score in test [18] came to 1.42; in test [19], 1.13; in [20] it was 0.15. The z-score in [8] is 0.0976 (inactive); in test [12], 0.0797 (inactive); in test [13] it was 0.994 (inactive); in test [14], 2.96 (inactive); in [16] it was -0.101 (inactive).
